# Assay results taken from PubChem BioAssay AID488859 (Sanford-Burnham Center for Chemical Genomics, 2010).
# Out of some 1,400 compounds screened, about 970 (69%) were called active. Another 5% or so got no clear call; they are omitted. The set was probably picked from earlier hits. Only a sample is shown. A number with no mark means an inactive call. Rule as the data show it: active = inhibition above about 45%; inconclusive = no clear call, values can overlap the other calls; inactive = below that.
# Biological target: Ubiquitin-conjugating enzyme E2 N (Homo sapiens) (UniProt P61088)
# Assay: UBC13 polyubiquitination inhibitors, single-point retest, confirmation, biochemical, TR-FRET, single concentration (AID 488859)
# Settings: at 10 µM, hits give high values
# Ubiquitin-conjugating enzyme E2 N (Homo sapiens), sequence (P61088 whole entry, looked up): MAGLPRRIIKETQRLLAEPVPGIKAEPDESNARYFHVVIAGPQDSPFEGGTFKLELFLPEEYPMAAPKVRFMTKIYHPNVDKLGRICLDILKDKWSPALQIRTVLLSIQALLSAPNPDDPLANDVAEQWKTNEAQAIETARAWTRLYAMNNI
row,Compound,inhibition
1,COc1ccnc2c1c(=O)n(Cc1cccc(F)c1)c(=O)n2C,52.3% (active)
2,Cn1c(C(=O)NCCCN2CCN(c3cccc(Cl)c3)CC2)cc2c(=O)n(C)c3ccccc3c21,38.7%
3,Cc1ccc(N(C(=O)c2snc(C(N)=O)c2N)C(C(=O)NCC2CCCO2)c2c[nH]c3ccccc23)cc1 (stereo not drawn),70.6% (active)
4,CCOC(=O)c1ccc(NC(=O)c2nc[nH]c2C(=O)NCc2ccccc2)cc1,25.1%
5,NC[C@H](Cc1ccccc1)NCCc1cc(C(F)(F)F)cc(C(F)(F)F)c1,40.1%
6,Cc1ccc(-c2noc(CCC(=O)Nc3ccccc3N3CCN(C)CC3)n2)cc1,92.8% (active)
7,C#CCOCCOCCOCCNc1nc(N2CCN(C(=O)CCCCCCCCCCNC(=O)Cn3cc(CCCCCN)nn3)CC2)nc(N2CCN(C(=O)CCCCCCCCCCNC(=O)[C@H](CO)n3cc(CCCSC)nn3)CC2)n1,129% (active)
8,CCCCN(CCCC)CCC(O)c1cc2c(Cl)cc(Cl)cc2c2cc(C(F)(F)F)ccc12 (stereo not drawn),56.5% (active)
9,CCOC(=O)c1cccc(NS(=O)(=O)c2c(C(=O)N3CCCCCC3)c(C)n(C)c2C)c1,43.9%
10,CC1CC(C)(C)n2c(O)c(N=NC(N)=S)c3cccc1c32 (stereo not drawn),107% (active)
11,O=c1cc(CO)oc(C(Nc2cccc(C(F)(F)F)c2)c2ccccn2)c1O (stereo not drawn),88.9% (active)
12,C#CCOCCOCCOCCNc1nc(N2CCN(C(=O)C([C@@H](C)O)n3cc([C@@H](N)CCCCN)nn3)CC2)nc(N2CCN(C(=O)[C@H](CCCCN)n3cc(CN)nn3)CC2)n1 (stereo partly drawn),113% (active)
13,Cc1cccc(-n2cnc(C(=O)NNC(=S)Nc3ccccc3)c2)n1,107% (active)
14,COc1ccc(C(CNC(=O)c2ccc(S(=O)(=O)Nc3ccccc3F)cc2)N(C)C)cc1 (stereo not drawn),114% (active)
15,CC1CN(C(=O)CCC(=O)NCCCN2CCC(Cc3ccccc3)CC2)c2cc(Cl)ccc2O1 (stereo not drawn),87.8% (active)
16,CN(C(=O)CN(CCO)CC(=O)N(C)C(C)(C)Cc1ccccc1)C(C)(C)Cc1ccccc1,44.3%
17,CCOCCCNC(=O)c1cn(CC(C)C)c(=O)c2c1c1ccccc1n2C,37.9%
18,CCOC(=O)[C@@H]1[C@H]2COc3cc(OC)ccc3[C@H]2N2C(=O)N(c3ccc(F)cc3)C(=O)[C@]12C,1.2%
19,CCCCCCCCCCOC(=O)Cn1c(COc2cccc(OC)c2)[n+](C)c2ccccc21,63.8% (active)
20,C=C1c2c(Cl)ccc(O)c2C(O)=C2C(=O)[C@]3(O)C(O)=C(C(N)=O)C(=O)[C@@H](N(C)C)[C@@H]3[C@@H](O)C12 (stereo partly drawn),50.8% (active)
21,NC(=O)NC(CC(=O)NNC(=O)c1ccccn1)c1ccc(Cl)cc1 (stereo not drawn),95.3% (active)

row,Compound,inhibition
1,CCCOc1ccc(Cl)cc1Nc1nc(NCCO)nc(N2CCCC2)n1,16.5%
2,CCOC(=O)N1CCN(C(=O)Cc2ccc(-n3c(=S)[nH]c4ccccc4c3=O)cc2)CC1,37.3%
3,O=C(CCCCCn1c(=O)[nH]c2ccccc2c1=O)NCCc1c[nH]c2ccccc12,67.3% (active)
4,CN(C)c1ccnc2sc3c(=O)n(Cc4ccccc4)cnc3c12,57.1% (active)
5,COc1ccc(-n2nnnc2-c2nc3ccccc3s2)cc1,51.1% (active)
6,Cc1cccc(-c2nc3ccc(C(=O)NCCN4CCN(C)CC4)cc3nc2-c2cccc(C)c2)c1,72.8% (active)
7,Cc1cc(C)c(NC(=O)C[N+](C)(C)CC(O)COc2cccc3ccccc23)c(C)c1 (stereo not drawn),60.3% (active)
8,COc1cccc(N(C(=O)c2snc(C(N)=O)c2N)C(C(=O)NCC2CCCO2)c2c[nH]c3ccccc23)c1 (stereo not drawn),57.9% (active)
9,O=C(CCCCCN1C(=O)c2cccc3cccc(c23)C1=O)NCc1ccco1,50.7% (active)
10,Cc1cccc(OCC(O)CN2CCN(CCN3C(=O)c4cccc5cccc(c45)C3=O)CC2)c1C (stereo not drawn),101% (active)
11,CCN1C(=NCc2ccc(OC)cc2)N[C@@H](CCc2ccccc2)[C@H](C(=O)NCc2ccc(OC)cc2)[C@H]1C,34.8%
12,CN(C)CCCN(C(=O)c1ccc(S(=O)(=O)N2CCCCCC2)cc1)c1nc2ccc(Br)cc2s1,107% (active)
13,CCCCN(C)CCCNC(=O)c1cc(-c2cccs2)nc2ccccc12,45.7% (active)
14,COC(=O)c1cc(-c2cccs2)nc2ccccc12,18.1%
15,Cc1ccccc1C(=O)OC1OC(=O)C(Cl)=C1Nc1ccccc1 (stereo not drawn),88.9% (active)
16,O=c1cc(CO)oc(C(Nc2cccc([N+](=O)[O-])c2)c2ccccn2)c1O (stereo not drawn),39.1%
17,CCN(CC(=O)NCc1cccs1)C(=O)c1cccc(S(=O)(=O)Nc2ccccc2OC)c1,106% (active)
18,CCOc1ccc2nc(N(CCCN(C)C)C(=O)c3ccc(C(=O)c4ccccc4)cc3)sc2c1,111% (active)
19,O=S(=O)(c1ccc(NC(=S)NN=C(C2CC2)C2CC2)cc1)N1CCOCC1,60.4% (active)
20,Cc1ccc(C(=O)N/C(=C/c2ccc(-c3cccc([N+](=O)[O-])c3)o2)C(=O)NCCCN(C)C)cc1,78% (active)
21,CN(C)CCCN(C(=O)c1ccc(S(=O)(=O)N2CCCCCC2)cc1)c1nc2cc3c(cc2s1)OCCO3,110% (active)

row,Compound,inhibition
1,OCCNc1nc(Nc2ccc(Cl)c(Cl)c2)nc2ccccc12,92% (active)
2,COc1ccc2sc(-c3ccc(S(C)(=O)=O)cc3)c(C#Cc3cncn3C)c2c1,29.5%
3,COc1ccc(C(CNC(=O)c2cccc(NS(=O)(=O)c3ccc(C)c(F)c3)c2)N2CCCC2)cc1 (stereo not drawn),94.5% (active)
4,C#CCOCCOCCOCCNc1nc(N2CCN(C(=O)CCCCCCCCCCNC(=O)[C@H]([C@@H](C)CC)n3cc(CCCCN=C(N)N)nn3)CC2)nc(N2CCN(C(=O)CCCCCCCCCCNC(=O)[C@H](CO)n3cc(CCCSC)nn3)CC2)n1,121% (active)
5,CN1CCN(CCCNC(=O)c2ccc(/C=C3\Oc4ccccc4N(Cc4ccc(Cl)cc4)C3=O)cc2)CC1,111% (active)
6,Cc1c(CN2CCC(CO)(CCOc3ccccc3)CC2)[nH]c2ccc(Cl)cc12,74% (active)
7,Cc1ccc(NC2=C(Cl)C(=O)OC2OC(=O)c2ccccc2C)cc1 (stereo not drawn),62% (active)
8,CN(C)CC(O)COc1ccc(C(C)(C)c2ccc(OCC(O)CN(C)C)cc2)cc1 (stereo not drawn),60.5% (active)
9,CCN(CC)CCNC(=O)c1ccc(NC(=O)c2cc(-c3ccncc3)nc3ccccc23)cc1,91.5% (active)
10,COc1cccc(Cn2cnc3c([N+](=O)[O-])c(C)c(C)cc32)c1,63.7% (active)
11,COc1ccc2sc(-c3ccccc3OC)c(-c3ccc(OCCN4CCCC4)cc3)c2c1,54.8% (active)
12,CCC(C(=O)NC1CCCC1)N(C(=O)c1snc(C(N)=O)c1N)c1ccc2c(c1)OCCO2 (stereo not drawn),95% (active)
13,NC(N)=Nc1nc(-c2ccccc2)c2cc(Cl)ccc2n1,79.9% (active)
14,C#CCOCCOCCOCCNc1nc(N2CCN(C(=O)CCCCCCCCCCNC(=O)[C@H](CCCCN)n3cc(C)nn3)CC2)nc(N2CCN(C(=O)CCCCCCCCCCNC(=O)[C@H](CO)n3cc(CCCSC)nn3)CC2)n1,121% (active)
15,C[C@@H](CN1CCC[C@H]1CN1C(N)=NC[C@@H]1Cc1ccccc1)N1C[C@@H](Cc2ccccc2)N(CCCC2CCCC2)C1=N,58.5% (active)
16,CC[C@@H](C)[C@@H]1CN([C@@H](C)CN2CCC[C@H]2CN2C(N)=NC[C@H]2C(C)C)C(=N)N1CCc1ccc(Cl)c(Cl)c1,38.2%
17,Cc1ccc(C(C(=O)NCC2CCCO2)N(C(=O)c2snc(C(N)=O)c2N)c2ccc(C(C)C)cc2)o1 (stereo not drawn),30.4%
18,COc1ccccc1NC(=O)CSc1nnc(-c2ccoc2C)n1CCc1ccccc1,94.4% (active)
19,CCN(CC)CCC(c1cc(OC)c(OC)c(OC)c1)c1c(OC)cc(OC)c2c(-c3ccccc3)cc(=O)oc12 (stereo not drawn),35.1%
20,O=C(COC(=O)Cn1cnc2ccccc2c1=O)NCc1ccccc1Cl,57.6% (active)
21,O=c1c2c(nc3n1CCCCC3)sc1c(O)cccc12,104% (active)

row,Compound,inhibition
1,CC(C)n1cnc2c(Nc3cccc(Cl)c3)nc(N(CCO)CCCO)nc21,30.6%
2,CSCCC(NC(=O)c1ccc(Cl)cc1Cl)C(=O)NNC(=O)c1csc(N2CCOCC2)n1 (stereo not drawn),55.6% (active)
3,Cc1ccc(NC(=O)c2cnc(SCC(=O)NCC3CCCO3)n(C)c2=O)cc1 (stereo not drawn),95.9% (active)
4,C#CCOCCOCCOCCNc1nc(N2CCN(C(=O)C(Cc3ccc(O)cc3)n3cc(C(N)CC(C)C)nn3)CC2)nc(N2CCN(C(=O)C(Cc3ccc(O)cc3)n3cc(C(N)C(C)CC)nn3)CC2)n1 (stereo not drawn),23.8%
5,CCCC[C@@H]1CN=C(N)N1CCc1cc(C(F)(F)F)cc(C(F)(F)F)c1,55.4% (active)
6,CC(=O)NC(=S)NNC(=O)c1ccc(Br)cc1,89.8% (active)
7,CCOc1ccc(N(C(=O)c2snc(C(N)=O)c2N)C(C(=O)NCC2CCCO2)c2c[nH]c3ccccc23)cc1 (stereo not drawn),100% (active)
8,C#CCOCCOCCOCCNc1nc(N2CCN(C(=O)C([C@@H](C)CC)n3cc(C(N)COC(=O)C(F)(F)F)nn3)CC2)nc(N2CCN(C(=O)[C@H](CCCCN)n3cc(C(N)CC(C)C)nn3)CC2)n1 (stereo partly drawn),103% (active)
9,CCN1CCN(CCNC(=O)c2ccc(/C=C3/Sc4ccccc4N(Cc4cccc(C)c4)C3=O)cc2)CC1,85.6% (active)
10,COc1ccc(N(C(=O)c2snc(C(N)=O)c2N)C(C(=O)NC2CCCC2)c2ccco2)cc1OC (stereo not drawn),96.8% (active)
11,NC(N)=N/N=C/c1ccc(OCc2ccc(Cl)cc2Cl)cc1,121% (active)
12,CCOC(=O)C1=C(c2ccccc2)O/C(=C(/C(=O)OC)C(F)(F)F)S1,42.4%
13,c1ccc(C[C@H]2CNCCN2CCC23CC4CC(CC(C4)C2)C3)cc1,42.5%
14,COc1ccc(/C=N\NC(=O)c2sc(N)nc2C)cc1OC,110% (active)
15,CN1CCC(CN)(N2CCN(c3ccccc3)CC2)CC1,48.6% (active)
16,c1ccc2c(CCN3CCNC[C@H]3Cc3cccc4ccccc34)cccc2c1,44.3%
17,CC1(C)Cc2ccccc2-c2[nH]c(=S)[nH]c(=O)c21,26.2%
18,COc1cccc2sc3cc(NCC[C@@H]4CCCN4C)ccc3c(=O)c12,41.3%
19,C#CCOCCOCCOCCNc1nc(N2CCN(C(=O)[C@H](CCCCN)n3cc([C@@H](N)C(C)CC)nn3)CC2)nc(N2CCN(C(=O)[C@H](Cc3ccc(O)cc3)n3cc([C@@H](N)C(C)CC)nn3)CC2)n1 (stereo partly drawn),105% (active)
20,Cc1ncc(CO)c(/C=N/NC(=O)c2cccc(S(=O)(=O)N3CCCC3)c2)c1O,32.9%
